Screening results as filed in PubChem BioAssay.
Most compounds without a hit are left out; they make up all but 8.8% or so of the library.
HT1080 IDH1KD tx: qHTS for induction of synthetic lethality in tumor cells producing 2HG: qHTS for the HT-1080-IDH1KD cell line; 2% of 360,000 active; AID 686971, 2013; HT-1080 IDH1 knockdown viability, ATP luminescence, 48 h; Potency, µM (titrated, usually from 46.1 µM), for the others: at the highest dose activity, negative = toxicity, most hits filed as cytotoxic;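 also: potency is read from the fitted curve at half-maximal effect; 0% = DMSO wells and -100% = cell-free medium wells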
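% activity derives from luminescence (CellTiter-Glo), normalised to DMSO and no-cell wells. HT-1080-IDH1KD cells, 750/well, had 48 h compound exposure at 37 °C.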
IL1B secr inh: qHTS for Inhibitors of Inflammasome Signaling: IL-1-beta AlphaLISA Primary Screen; THP-1 LPS/ATP IL-1B secretion, AlphaLISA, 16 h; hits give low values; activity change, % at 57.5 µM; 4.7% of 360,000 active; in the data active = activity change below about -50%; inconclusive = mostly about -30% to -49%
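THP-1 cells pretreated 1 hr with compounds (up to 57.5 uM final), then stimulated with LPS (250 ng/mL final) plus ATP (1.25 mM final); secreted IL-1B measured by AlphaLISA after 16 hr, decreased signal indicating inhibition.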
KB-V1 cytotox: qHTS assay for MDR1-selective chemotherapeutics: Primary screen using the drug-selected MDR subline cells KB-V1; KB-V1 MDR cells viability, CellTiter-Glo, 72 h; Potency, µM (series often up to 46.1 µM), hits mostly cytotoxic; 3.4% of 400,000 active; also: potency is read from the fitted curve at half-maximal effect; nearly all actives have a fitted effect of over 60% in size
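Cells of the MDR subline KB-V1 are plated, dosed with compound at multiple concentrations, and incubated 72 h at 37 degrees C; CellTiter-Glo is then added and luminescence read after 10 min.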
KB-3-1 cytotox: qHTS assay for MDR1-selective chemotherapeutics: Primary screen using the parental adenocarcinoma cell KB-3-1. KB-3-1 viability, CellTiter-Glo ATP luminescence, 72 h. Potency, µM (series often up to 46.1 µM), hits mostly cytotoxic. 1.4% of 400,000 active; also: potency is read from the fitted curve at half-maximal effect; nearly all actives have a fitted effect of over 60% in size
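Using CellTiter-Glo luminescence, growth of non-resistant KB-3-1 adenocarcinoma cells is assessed 72 h after pin-tool compound addition at 37 °C. Normalized responses across the concentration series yield fitted curves.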
HT1080NT lethal: qHTS for induction of synthetic lethality in tumor cells producing 2HG: qHTS for the HT-1080-NT fibrosarcoma cell line; HT-1080-NT fibrosarcoma viability, CellTiter-Glo ATP luminescence, 48 h; 1.6% of 360,000 active; Potency, µM (series often up to 46.1 µM), for the others: top-dose activity, negative = less viability, actives largely listed as cytotoxic;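 also: NT is the 2HG producing partner of a matched IDH1 knockdown line; potency is read from the fitted curve at half-maximal effect; 0% = DMSO-treated cells and -100% = media-only wells without cells; nearly all actives have a fitted effect of over 55% in size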
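Viability of the 2HG-overproducing fibrosarcoma line after 48 hours of compound exposure at 37 degrees C was determined by luminescence with CellTiter-Glo, and concentration-effect curves were then fitted and categorized.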
Starred values were filed as active, the others as inactive; i = inactive; ? = inconclusive; nt = no result given. Unless noted, calls follow the shape of the dose curve; as a rule, active = well fitted curve in the direction sought with a large enough effect; inconclusive = small, poorly fitted or top-dose-only effect, or another doubt; inactive = no such curve, though single readings can be large; an effect the other way counts as inactive or inconclusive. Unless noted, % is scaled to controls: 0 for no effect and ±100 for the full control effect.

SMILES | HT1080 IDH1KD tx | IL1B secr inh | KB-V1 cytotox | KB-3-1 cytotox | HT1080NT lethal
COc1ccc(C(=O)Oc2cc3c4c(c2)C(C)=CC(C)(C)N4C(=O)C3=O)cc1OC | -4% | 10 | i | i | 0%
COc1ccc2[nH]c(CN3CCN(CC(C)C)C(CCO)C3)c(C)c2c1 (stereo not drawn) | -19% | -96* | i | i | 0%
CCOc1ccc(/C=C/c2nc(C#N)c(NCCCOC)o2)cc1 | ? | -2 | 2.1µM* | 5.2µM* | ?
CC(=O)c1cccc([N+](=O)[O-])c1 | 16% | 5 | i | i | 3%
OC(COc1ccc(Cl)cc1)CN1CCC(Cc2ccccc2)CC1 (stereo not drawn) | ? | nt | i | i | ?
Cc1cccc(-c2cc3nc4c(c(N5CCOCC5)n3n2)CCCC4)c1 | ? | -26 | ? | i | ?
COc1cc(N(C)C)ccc1/C=C1\C=Cc2ccccc21 | nt | nt | i | i | nt
COc1ccc(CN2CCN(Cc3cccc(Oc4ccccc4)c3)CC2)c(OC)c1OC | -16% | -89* | i | ? | ?
COc1cc2nc(N3CCOCC3)nc(NC3CCN(C)CC3)c2cc1OC | -16% | nt | nt | nt | 2%
Brc1ccc2oc3c(N4CCOCC4)ncnc3c2c1 | 12% | 0 | 16µM* | i | 10%
Cc1[nH]c2ccccc2c1C(O)c1ccncc1 (stereo not drawn) | -2% | 37 | i | i | 9%
Cc1ccc(CSCCNC(=O)c2ccc(Cl)c(S(=O)(=O)N3CCOCC3)c2)cc1 | -25% | -10 | 3.7µM* | 21µM* | -2%
Nc1nn(-c2ccccc2)nc1C(=O)OCc1ccc(Cl)cc1 | nt | nt | i | i | nt
COc1ccc(NC(=O)NC(C)C2CC3CCC2C3)cc1 (stereo not drawn) | -10% | -80* | i | i | 14%
CCOc1ccc(NC2=CC(=O)CCC2)cc1 | -5% | 14 | i | i | -18%
Cc1cc(/C=C2\C=Cc3ccccc32)ccc1N(C)C | nt | nt | i | i | nt
Nc1nc(N)c2cc([N+](=O)[O-])ccc2n1 | 12% | 23 | i | ? | -1%
CC1=CC(C)(C)Nc2ccc(OC(=O)CN3C(=O)c4cccc5cccc(c45)C3=O)cc21 | -15% | -107* | i | i | 0%
COc1ccc(CNC(=O)C(c2ccc(C)o2)N(Cc2cccs2)C(=O)Cc2cccs2)cc1 (stereo not drawn) | -22% | ? | 15µM* | ? | ?
O=C(Nc1ccc(Br)cc1)C(Cc1ccccc1)NS(=O)(=O)c1cccc2nsnc12 (stereo not drawn) | nt | nt | i | i | nt
CNC(=O)COC(=O)/C=C/c1cn(-c2ccccc2)nc1-c1ccc2c(c1)OCCO2 | 6% | 0 | i | i | 0%
Cc1ccc(CSCC(=O)Nc2c(C)n(C)n(-c3ccccc3)c2=O)cc1 | 0% | 0 | i | i | -1%
O=C(/C=C/c1cccs1)NC(=S)NNC(=O)c1ccccc1O | ? | 112 | i | 2.6µM* | -19%
O=C(Nc1ccc(F)cc1)c1oc2ccccc2c1NC(=O)C1CCCC1 | ? | -7 | 13µM* | i | 24%
CC(C)[C@H]1COCCS(=O)(=O)N1Cc1cccc([N+](=O)[O-])c1 | nt | nt | i | i | nt
SMILES | HT1080 IDH1KD tx | IL1B secr inh | KB-V1 cytotox | KB-3-1 cytotox | HT1080NT lethal
CC(C)N(Cc1nc(-c2ccc(Cl)cc2)no1)C(=O)/C=C/c1ccccc1 | -9% | -62* | 16µM* | i | -2%
O=C(/C=C/c1ccc([N+](=O)[O-])s1)N1CCCCC1 | 23µM* | -90* | ? | 15µM* | ?
COc1cc(SC)ccc1C(=O)NCCc1ccccc1 | ? | -7 | i | ? | 24%
Cc1csc(NC(=O)CSc2nc3[nH]c(=O)cc(O)c3s2)n1 | 5.2µM* | -105* | 21µM* | 4.1µM* | 5.8µM*
CCn1c2ccccc2c2cc(NC(=O)CC(C)=O)ccc21 | -4% | 0 | i | i | 6%
CCC(C)Sc1cc(-c2nc3ccc(C)cn3c2NCc2ccccc2)ccc1OC (stereo not drawn) | ? | -102* | ? | ? | ?
O=C(CSc1nnc(CNC(=O)c2ccco2)o1)c1ccc(Cl)cc1 | 11% | -106* | i | i | 7%
Oc1ccccc1/C=N/NC(=S)NC1CC2CCC1C2 (stereo not drawn) | ? | -78* | ? | ? | 21µM*
COc1ccccc1CNC(=O)C1CCN(c2ncnc3c2nc2n3CCCCC2)CC1 | -14% | -10 | i | i | -3%
COc1ccc(C2/C=C\CN3CCC[C@H]3C(=O)N2Cc2ccc(F)cc2)cc1 (stereo partly drawn) | 6% | -20 | i | i | 6%
Clc1nc2ccccc2cc1/C=N/Nc1nc2ccccc2[nH]1 | -6% | 23 | i | i | ?
CN(C)S(=O)(=O)c1ccc(C(=O)NCc2nnc(SCC(=O)NCc3ccco3)o2)cc1 | 7% | 0 | i | i | 2%
O=C(CCNS(=O)(=O)c1ccc(Br)cc1)NCc1ccco1 | 6% | 0 | ? | i | 1%
NC(=S)N/N=C/c1ccccc1[N+](=O)[O-] | 16% | 11 | ? | i | 14%
COc1ccc(NC(=O)C(=O)NCCC2CCCCN2S(=O)(=O)c2cccs2)cc1 (stereo not drawn) | 5.8µM* | -27 | 1.8µM* | 2.6µM* | ?
CCCc1n[nH]c2c1/C(=N/O)CC(c1ccccc1)C2 (stereo not drawn) | -19% | ? | ? | 26µM* | -14%
COc1ccc2[nH]c(=O)c(CN(C(=O)NC3CCCCC3)C3CCCCC3)cc2c1 | 1% | 2 | 10µM* | ? | -7%
COc1cc2c(cc1OC)CN(S(=O)(=O)c1cccs1)CC2 | -1% | 11 | 18µM* | i | 13%
COc1ccccc1CN1CC(C(=O)NCCCCc2ccccn2)CCC1=O (stereo not drawn) | -4% | 26 | i | i | -2%
Cc1onc(-c2ccccc2Cl)c1C(=O)OCC(=O)N1CCN(c2ccccc2)CC1 | -8% | 15 | 8.2µM* | i | 7%
O=C1N/C(=N\N=C\c2ccc3ncccc3c2)SC1Cc1ccc(SC(F)F)cc1 (stereo not drawn) | 14% | 17 | ? | i | -7%
